# Measured values published in the supplement of paper PMC6555819.
# Tests used:
# Assay in all cases: PBM binding z-score (relative to random genomic background probes); higher = stronger binding; sequences stand for … in GC…GCGATTGACAGCGTAGAATGAAGG
# [1] = tested on: FXR:RXRa (NR concentration 270 nM, RXRa partner concentration 90 nM)
# How it was run: (§1)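 Random background probes are the reference for binding z-scores. These scores derive from regression-normalized fluorescence on custom Agilent 4×180K protein-binding microarrays incubated 1 h with ligand-free nuclear receptor dimers. Binding was detected with antibodies against each partner (one per run).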
# [2] = tested on: LXRa:RXRa (NR concentration 270 nM, RXRa partner concentration 90 nM)
# How it was run: as §1
# [3] = tested on: LXRa homodimer (NR concentration 270 nM)
# How it was run: as §1
# [4] = tested on: LXRb:RXRa (NR concentration 270 nM, RXRa partner concentration 90 nM)
# How it was run: as §1
# [5] = tested on: LXRb homodimer (NR concentration 270 nM)
# How it was run: as §1
# [6] = tested on: PPARa:RXRa (NR concentration 270 nM, RXRa partner concentration 90 nM)
# How it was run: as §1
# [7] = tested on: PPARg:RXRa (NR concentration 180 nM, RXRa partner concentration 90 nM)
# How it was run: as §1
# [8] = tested on: PPARg:RXRa 270nM:90nM, anti-RXR (NR concentration 270 nM, RXRa partner concentration 90 nM)
# How it was run: as §1
# [9] = tested on: PPARg:RXRa 30nM:10nM, anti-RXR (NR concentration 30 nM, RXRa partner concentration 10 nM)
# How it was run: as §1
# [10] = tested on: PPARg:RXRa 90nM:30nM, anti-RXR (NR concentration 90 nM, RXRa partner concentration 30 nM)
# How it was run: as §1
# [11] = tested on: PPARg:RXRa DBDmut IVT, anti-RXR (DBD mutation: RXRa K156A/R161A, NR concentration 270 nM, RXRa partner concentration 90 nM)
# How it was run: as §1
# [12] = tested on: PPARg:RXRa IVT, anti-PPARg (NR concentration 270 nM, RXRa partner concentration 90 nM)
# How it was run: as §1
# [13] = tested on: PPARg DBDmut:RXRa IVT, anti-PPARg (DBD mutation: PPARg1 K132A/R137A, NR concentration 270 nM, RXRa partner concentration 90 nM)
# How it was run: as §1
# [14] = tested on: PPARg DBDmut IVT, anti-PPARg (DBD mutation: PPARg1 K132A/R137A, NR concentration 270 nM)
# How it was run: as §1
# [15] = tested on: PPARg homodimer (NR concentration 180 nM)
# How it was run: as §1
# [16] = tested on: PXR:RXRa (NR concentration 270 nM, RXRa partner concentration 90 nM)
# How it was run: as §1
# [17] = tested on: PXR homodimer (NR concentration 270 nM)
# How it was run: as §1
# [18] = tested on: RARa:RXR (NR concentration 270 nM, RXRa partner concentration 90 nM)
# How it was run: as §1
# [19] = tested on: RARa homodimer (NR concentration 270 nM)
# How it was run: as §1
# [20] = tested on: RARb:RXRa (NR concentration 270 nM, RXRa partner concentration 90 nM)
# How it was run: as §1
Sequence,PBM binding z-score [1],PBM binding z-score [2],PBM binding z-score [3],PBM binding z-score [4],PBM binding z-score [5],PBM binding z-score [6],PBM binding z-score [7],PBM binding z-score [8],PBM binding z-score [9],PBM binding z-score [10],PBM binding z-score [11],PBM binding z-score [12],PBM binding z-score [13],PBM binding z-score [14],PBM binding z-score [15],PBM binding z-score [16],PBM binding z-score [17],PBM binding z-score [18],PBM binding z-score [19],PBM binding z-score [20]
TGTCAAAGTTCACAGGTAACGTAAGTATCCACAC,6.59,5.87,3.37,4.04,1.49,6.02,8.64,7.43,5.54,7.12,0.161,4.5,1.61,1.53,2.45,4.48,2.4,3.92,1.08,5.05
ATCGAAAGGTCGTGAGGTGAATATACAGAAAGGC,5.8,4.42,0.33,3.66,0.583,5.66,4.88,4.97,2,3.71,0.388,2.93,1.73,0.704,2.17,3.53,0.656,4.96,1.14,4.12
GCGACTGGGGCATCAGCAGGATACCATAACTTAA,-0.587,-0.962,-0.678,-0.508,-0.969,0.0763,0.883,0.422,-0.491,-0.212,3.9,2.61,-1.01,-0.959,-0.175,-0.691,-0.304,-0.475,-0.756,0.233
CCTTACGGGCCACTGACAGGTTATAGCATTTGGA,-0.0975,-0.00158,0.136,-0.0299,-0.59,0.315,0.415,0.0355,-0.0145,-0.254,0.882,0.315,-0.753,-0.329,0.129,-0.136,-0.0803,0.247,0.161,0.69
ACTTACCGGTCAACGAGGTTATAGCACGCGTATA,2.61,3.17,2.47,1.96,1.3,2.3,1.3,1.2,0.21,0.785,1.22,1.9,0.959,1.45,1.88,2.33,1.42,2.38,1.15,3.08
CGTCCAAGGTCAGCAGGTCAGTCAAAGCGACGTG,5.86,4.15,0.724,3.27,-0.456,4.84,4.14,4.59,0.878,3.11,2.82,3.69,0.0784,-0.246,3.64,3.71,0.514,4.81,0.95,5.08
CAACCTAGGTCACAGAGGTCAAAGTCCGTGCGTA,7.56,6.89,7.7,6.74,2.06,6.1,7.27,6.89,3.63,6.19,5.47,5.9,0.378,-0.0572,6.18,6.95,12.5,7.87,2.8,5.39
ATATGTAGGTTACATCCGGGTCATTTAGGCTATG,2,4.62,1.8,3.3,0.865,4.68,6.01,5.23,2.64,4.38,7.42,7.5,4.18,3.77,3.45,3.45,1.06,3.55,0.824,2.16
CCGCGTAGGTTATGGGGCATTCAGGCAACGGTGA,0.332,0.33,-0.277,0.756,-0.566,1.43,0.613,1.17,-0.391,0.458,0.695,0.593,-1.12,-0.878,0.303,-0.0775,-0.606,0.609,0.000588,0.985
CCGAGTAGGTTATGGGACATTCAGGCAACGGTGA,0.111,0.356,0.00939,0.277,0.141,0.923,1.53,2.35,0.542,1.74,3.53,2.6,-0.291,-0.241,1.11,-0.0515,0.264,0.315,0.595,0.813
ATATGTAGGTTAAGAGTCATTCAGGTTGGTTCGC,0.855,1.47,0.703,1.18,0.774,4.58,8.36,7.68,6.62,8.28,7.43,7.13,1.39,1.44,2,1.5,0.614,1.5,1.72,1.42
TCTTGTAGATCAATAGAGGTTTAGAAAGTGCGCT,0.391,0.283,-0.272,0.00462,-0.299,0.237,-0.452,1.23,2.5,1.69,1.65,0.249,0.996,0.224,-0.539,0.49,-0.0138,0.588,0.0314,-0.311
GCTTGTAAATCAAGGTTAAGAAAGACTAAGCTAA,0.61,1.71,0.223,0.926,-0.355,1.56,0.214,0.467,0.122,0.622,0.268,0.664,-0.64,0.161,0.00597,0.564,-0.123,1.05,-0.0975,0.808
